# HP1b binding inh: HP1-beta chromodomain-methylated histone interaction inhibition; P83916; AlphaScreen HP1-beta / biotin-H3K9me3 peptide binding; Potency, µM (top dose mostly 114 µM), without a hit: at the top dose activity change, negative = inhibition, most hits filed as inhibitors; 390,000 tested, 0.56% active; further: potency means the concentration at half of the fitted maximal effect; nearly all actives have a fitted effect of over 70% in size
# Target sequence (P83916 whole entry, looked up): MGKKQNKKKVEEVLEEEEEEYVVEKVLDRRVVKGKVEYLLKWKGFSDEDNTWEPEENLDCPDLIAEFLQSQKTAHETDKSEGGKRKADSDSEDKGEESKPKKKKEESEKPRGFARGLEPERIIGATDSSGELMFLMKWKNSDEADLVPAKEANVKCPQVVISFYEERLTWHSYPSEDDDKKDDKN
#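 Compound inhibition of the preformed complex between 50 nM HP1-beta and 50 nM biotinylated H3K9me3 peptide was read by AlphaScreen. Buffer was PBS pH 7.4 with 0.01% Tween-20. Incubations ran 30 min at room temperature, with 10 ug/mL donor/acceptor beads.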
# G9a block: G9a (human) methyltransferase inhibition; Potency, µM (titrated, usually from 102 µM), inactives show top-dose activity, negative = inhibition, actives largely listed as inhibitors; G9a H3K9 monomethylation, AlphaScreen, 2 h; Q96KQ7; 350,000 tested, 8.8% active; AID 504332; further: potency means the concentration at half of the fitted maximal effect; on the % scale 0 is the no-effect control and ±100 the full control effect; nearly all actives have a fitted effect of over 75% in size
# Target sequence (Q96KQ7 913-1193 limits assumed): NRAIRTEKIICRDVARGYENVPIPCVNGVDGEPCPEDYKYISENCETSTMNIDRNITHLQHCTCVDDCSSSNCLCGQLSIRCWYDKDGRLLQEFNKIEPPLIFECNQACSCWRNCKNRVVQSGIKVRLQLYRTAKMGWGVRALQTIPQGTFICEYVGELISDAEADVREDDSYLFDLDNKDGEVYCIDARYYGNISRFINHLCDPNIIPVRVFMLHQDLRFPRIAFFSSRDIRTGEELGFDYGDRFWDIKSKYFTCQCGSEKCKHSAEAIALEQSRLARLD
#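 G9a (20 nM) preincubated 15 min RT with compounds, then 500 nM biotinylated H3K9 peptide and 20 uM SAM added; 2 h RT reaction. Monomethyl-H3K9 product detected by AlphaScreen with anti-H3K9me1 antibody, streptavidin donor and anti-rabbit IgG acceptor beads.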
# JMJD2A Tudor: inhibitors of human JMJD2A Tudor domain | AlphaScreen JMJD2A-Tudor / H3K4me3 peptide binding | Potency, µM (highest dose often 114 µM), for inactives: at the highest dose activity change, negative = inhibition, usual class: inhibitors | 390,000 tested, 4.4% active; further: potency means the concentration at half of the fitted maximal effect; on the % scale 0 is the no-effect control and ±100 the full control effect; nearly all actives have a fitted effect of over 50% in size
# BAZ2B inh: inhibitors of human BAZ2B bromodomain. AlphaScreen BAZ2B-H3K14Ac peptide displacement. Potency, µM (doses to about 114 µM), without a hit: at the highest dose activity change, negative = inhibition, actives largely listed as inhibitors. 360,000 tested, 4.4% active. Q9UIF8; further: potency means the concentration at half of the fitted maximal effect; on the % scale 0 is the no-effect control and ±100 the full control effect; nearly all actives have a fitted effect of over 60% in size
#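 Protein-peptide AlphaScreen: BAZ2B 50 nM, b-H3K14Ac 50 nM, 1x PBS pH 7.4 + 0.01% Tween-20. Preincubation 30 min RT; cpd 30 min RT (top 110 uM); beads 20 min RT, light-protected.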
# PI5P4K alpha inh: PI5P4K alpha (human) kinase inhibition; P48426; PI5P4Kalpha enzyme, ADP-Glo luminescence, 60 min; active compounds read low; max response, %; 330,000 tested, 1.2% active; AID 652105; active means max response of -50% or lower; inconclusive means between -30% and -50%; inactive means -30% or higher; further: value at the top dose of about 77 µM; on the % scale 0 is the no-effect control and ±100 the full control effect
#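 Compounds were pin-transferred onto PI5P4Kalpha and substrate in HEPES pH 7.4 buffer with EGTA, CHAPS and 5% DMSO. ATP (5 microM final) started the reaction, which ran 60 minutes at room temperature before ADP-Glo detection.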
# L3MBTL1 block: inhibitors of human L3MBTL1; AlphaScreen L3MBTL1–H3K9me1 peptide binding; 230,000 tested, 0.66% active; Potency, µM (series often up to 57.1 µM), for the others: at the top dose activity, negative = inhibition, actives largely listed as inhibitors; AID 485360; further: potency means the concentration at half of the fitted maximal effect; on the % scale 0 is the no-effect control and ±100 the full control effect; nearly all actives have a fitted effect of over 60% in size
#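 L3MBTL1 (50 nM) pre-complexed 30 min with biotinylated H3(1-15)K9me1 peptide (75 nM), then compounds added for 30 min at room temperature; AlphaScreen streptavidin donor/nickel chelate acceptor beads (10 ug/mL final) read after 30 min dark incubation.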
# * marks the source's active call; other numbers are inactive results; ? = inconclusive; · = no result given; ! = a repeat was not active; [ ] = remark or other dose. Compounds with a hit are over-represented: about 11% of the library has one in this group of screens. Unless noted, the call rests on the fitted dose curve; in most records, active means well fitted inhibition curve with a large enough effect; inconclusive means small, poorly fitted or top-dose-only effect; inactive means no such curve, though single readings can be large or run the other way.
SMILES,HP1b binding inh,G9a block,JMJD2A Tudor,BAZ2B inh,PI5P4K alpha inh,L3MBTL1 block
Cc1cccc(NC(=O)C2CCN(S(=O)(=O)c3ccc4c(c3)CCCC(=O)N4)CC2)c1,27.5%,-17.7%[59 µM],-3.6%,7.2%[57.1 µM],·,·
Oc1[nH]c2ccccc2c1N=Nc1nncc2ccccc12,?,12.6µM*,-8.8%[11.4 µM],?,-9.9,·
Cc1ccc(-n2c(=O)c3c(c4cc(C)ccc4n3C)n(CC(=O)NCCC3=CCCCC3)c2=O)cc1,19.2%,-13.4%[59 µM],-6.9%,0.4%,·,·
CCOc1ccc(S(=O)(=O)N/N=C(\C)C2CCCCC2)cc1,30.7%,15.3%[59 µM],-11.2%,0.9%,2.4,4.4%
O=C(Cn1cc([N+](=O)[O-])cn1)Nc1ccc(Cn2cc(Br)cn2)cc1,20.2%,2.24µM*,-5.7%,-38.0%,-10.7,4.2%
Cc1ccc(C)c(CN2C(=O)c3ccccc3S(=O)(=O)c3ccc(C(=O)N4CCN(Cc5ccccc5)CC4)cc32)c1,13.0%,?,-34.0%,?,·,·
CC(=O)c1ccc(N2CCN(c3ccc(C(N)=O)cc3[N+](=O)[O-])CC2)cc1,25.4%,·,-23.1%,-37.3%,0.1,0.6%
COc1ccccc1N1CCN(S(=O)(=O)c2c(C)nc3sc(C)c(C)n3c2=O)CC1,26.0%,-2.3%[59 µM],0.7%,-13.2%,·,·
O=C(O)c1cc(N/N=C/c2ccc(-c3ccc(F)cc3)o2)ccc1Cl,-9.6%,50.1µM*,-18.0%,?,-3.4,·
CCOC(=O)C(Nc1ccc2ccccc2c1)C(=O)OCC,-35.4%,2µM*,?,50.1µM*,-3.5,28.2µM*
CCN1CCCc2cc(CN(CCN3CCOCC3)C(=S)Nc3ccc(OC)c(OC)c3)ccc21,30.2%,-6.8%[59 µM],-26.5%[11.4 µM],-33.8%,0.1,·
COc1ccc([N+](=O)[O-])cc1Nc1c2ccccc2nc2ccccc12,-2.5%,-14.2%,-20.7%,-6.6%,-1.8,-2.3%
Cc1onc(-c2ccccc2Cl)c1C(=O)NC1C(=O)N2C1SC(C)(C)C2C(=O)O (centres undefined),·,-3.2%[2.33 µM],·,·,·,·
CCCN1C(=O)C(Cc2nc3ccccc3c(=O)n2-c2ccc(OC)cc2)c2cc(C)ccc21 (centres undefined),0.7%,?,?,?,·,·
O=C(O)c1ccc(N2CCN(C(c3ccccc3)c3ccccc3)CC2)c([N+](=O)[O-])c1,-10.3%,31.6µM*,?,?,2.3,·
CCc1nnc2c(NCCc3ccc(OC)c(OC)c3)nc3ccccc3n12,9.9%,4.1%,31.6µM*!,?,-18.3,·
CC(C)=C1C2CCC1C1C(=O)N(c3ccc4c(c3)OCO4)C(=O)C21 (centres undefined),27.0%,-6.9%[59 µM],-2.1%,0.1%,-8.0,-4.7%
CC(C)(C)c1ccc(-c2nc(SCCOc3ccc(Cl)cc3)n3[nH]c(=O)cc3n2)cc1,43.7%,17.9%[59 µM],?,50.1µM*,·,·
N#C/C(=N\Nc1ccc(S(=O)(=O)N2CCc3ccccc32)cc1)C(N)=S,6.31µM*,15.8µM*,?,31.6µM*,-62.1*,-27.1%
Cc1cccc(-n2c(-c3csc(C)c3C)n[nH]c2=S)c1,-1.8%,1.12µM*,22.4µM*,-11.4%,-12.0,-9.9%
O=C(CCCCl)NC(=S)Nc1ccc(N2CCOCC2)cc1,18.8%,·,-18.9%,-15.7%,-0.3,3.8%
CCOC(=O)C(=N/O)/C(C)=N/NC(=O)C(=O)Nc1cc(Cl)ccc1Cl,27.9%,2.1%,?,17.8µM*,0.7,25.1µM*
C/C(=N\N1CCN(c2ccc(Cl)cc2)CC1)c1cccc([N+](=O)[O-])c1,-17.1%,22.4µM*,?,?,3.1,-3.9%[11.4 µM]
COc1ccc2nc(N3C(=O)C(O)=C(C(=O)c4ccco4)C3c3ccccc3OC)sc2c1 (centres undefined),29.7%,35.5µM*,-2.3%,?,-5.3,·
N#Cc1ccccc1OCC(=O)N1CCN(c2ccccc2F)CC1,72.4%,41.1%[59 µM],?,31.7%,·,·
SMILES,HP1b binding inh,G9a block,JMJD2A Tudor,BAZ2B inh,PI5P4K alpha inh,L3MBTL1 block
CCOc1cc(/C=C2\SC(=S)N(Nc3ccccc3)C2=O)ccc1O,50.1µM*,?,0.0%[11.4 µM],20µM*,-15.9,?
Cc1ccc(C(=O)NC(=S)NNC(=O)CCN2CCOCC2)cc1,52.1%,8.91µM*,-18.6%,56.2µM*,8.9,-10.2%
COc1cc2c(cc1OC)CN(c1nc(CN3CCOCC3)nc3sc4c(c13)CCCC4)CC2,?,44.7µM*,50.1µM*,44.7µM*,11.3,-18.5%
CC[N+](CC)(CC)CCCCOc1ccc2c(c1)C(=O)c1cc(OCCCC[N+](CC)(CC)CC)ccc1-2,-6.2%,?,35.5µM*,-33.1%,1.7,1.0%
COc1cc2ncc3c(-c4ccc(C)cc4)nn(-c4ccc(F)cc4F)c3c2cc1OC,-5.9%,8.6%[12.7 µM],-26.2%,-22.8%,·,·
CCc1cc(OCCCCNCc2ccccc2)ccc1Cl,25.2%,?,6.31µM*,?,17.6,11.2%
O=C(NC(=S)NCc1ccccc1)c1cccnc1,42.0%,9.1%,-5.6%,-20.1%,3.6,14.9%
COc1cccc(Cn2c(=O)c(-c3cc(F)cc(F)c3)nc3cnc(N(C)C)nc32)c1,·,0.6%[0.501 µM],·,·,·,·
CC1Cc2ccccc2N1C(=O)CSc1nncn1C (centres undefined),29.7%,-2.4%,-10.5%,-11.2%,-0.1,-3.8%
Cc1cc(C)n(CCc2nc3c4ccccc4nc(N4CCN(c5ccc(F)cc5)CC4)n3n2)n1,10.6%,-0.8%[59 µM],-10.2%,2.7%,·,·
N/C(=N\OC(=O)c1ccc(Cl)c(Cl)c1)c1cccnc1,24.4%,6.6%[59 µM],1.0%,6.1%,-0.1,·
O=C(N/N=C/c1cn(Cc2ccccc2)c2ccccc12)c1cc(O)cc(O)c1,-18.0%,79.4µM*,?,50.1µM*,?,·
Cc1cc(C)c2c(NC(=O)CCl)nn(C)c2n1,12.5%,-22.0%,-11.7%,-13.2%,4.1,24.5%
COC(=O)c1c(-c2ccccc2)csc1NC(=O)C1CC=CCC1C(=O)O (centres undefined),?,44.7µM*,50.1µM*,?,?,-0.6%
CC(=O)Nc1sc2c(c1CN1CCCC1)CCCC2,-2.7%,?,-19.0%,0.5%,-3.1,·
CCN(CC)c1ncnc2sc3c(c12)CCC3,33.5%,39.8µM*,9.8%,-7.3%,-3.2,10.4%
CC1CCCN(c2oc(-c3cccc4ccccc34)nc2C#N)C1 (centres undefined),-4.4%,-49.7%,3.8%,-31.0%,·,-0.4%
CN(CC1COc2ccccc2O1)C(=O)c1cccc(S(=O)(=O)N2CCCC2)c1 (centres undefined),22.8%,1µM*,-8.3%,-5.2%,3.6,6.5%
O=C1Cc2cc(S(=O)(=O)N3CCN(c4ccc(C(F)(F)F)cc4)CC3)ccc2N1,·,·,-29.8%[229 µM],·,·,·
CC(C)(C)OC(=O)Cc1nnc(C(C(=O)OCc2ccccc2)c2ccccc2)o1 (centres undefined),·,·,9.6%,·,·,·
CC(C)c1ccc(CNC(=O)C(=O)Nc2nccs2)cc1,10.8%,7.08µM*,?,-4.5%,-10.1,·
N/C(=N\OC(=O)c1ccc([N+](=O)[O-])cc1Cl)c1ccccn1,-22.4%,20µM*,?,56.2µM*,-0.4,-4.7%
O=C(Nc1ccc2nc3n(c(=O)c2c1)CCCCC3)C(=O)Nc1ccccc1F,47.6%,5.3%[59 µM],-13.4%,-1.9%,·,·
